Assay outcomes from PubChem.
CHX counter: affects cycloheximide protein synthesis inhibition readout, counter-screen | cell reporter, cycloheximide protein synthesis inhibition counterscreen | max response, % | 12% of 300,000 active; in the data active means max response mostly above about 13%, no sharp cut-off; inactive means mostly below about 14%; further: read at 38.3 µM for the half of the compounds with a filed dose; 0% is about no effect
Tb PYK inh: T. brucei pyruvate kinase inhibition; AID 624173; Potency, µM (titrated, usually from 76.8 µM), inactives show at the top dose activity, negative = inhibition, hits mostly inhibitors; TbPYK enzyme, Kinase-Glo Plus ATP luminescence, 45 min; 0.12% of 410,000 active; Q57TT1; further: potency means the concentration at half of the fitted maximal effect; on the % scale 0 is the no-effect control and ±100 the full control effect; nearly all actives have a fitted effect of over 50% in size
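Luminescence from Kinase-Glo Plus, added after a 45-minute room-temperature reaction, served as the end-point read-out. The enzyme and substrate were preincubated with compound before ADP (130 uM final) initiated turnover. Concentration-effect curves came from normalized qHTS data.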
Shiga toxin inh: inhibitors of Shiga toxin in Vero cells; Vero cells, Shiga toxin protein synthesis inhibition reporter; inhibition, % at 38.7 µM; 9.2% of 290,000 active; AID 2315; in the data active means inhibition mostly above about 28%, no sharp cut-off; inactive means mostly below about 43%; further: 0% is about no effect
LmPK inhibitor: inhibitors of Leishmania mexicana pyruvate kinase; Q27686; purified LmPK, Kinase-Glo ATP luminescence, 1 h; Potency, µM (highest dose often 57.5 µM), for the others: top-dose activity change, negative = inhibition, actives largely listed as inhibitors; 0.37% of 290,000 active; further: potency means the concentration at half of the fitted maximal effect; on the % scale 0 is the no-effect control and ±100 the full control effect
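In 50 mM imidazole pH 7.2 with 7 mM MgCl2, LmPK (0.1 nM) turned over PEP (0.5 mM) and ADP (0.1 mM) for 1 h at room temperature. Luciferase read-out of ATP.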
RE007 growth inh: less growth of the S. pombe RE007 Vpr strain; S. pombe RE007 Vpr strain, BacTiter-Glo ATP luminescence, 24 h; Potency, µM (highest dose often 92.2 µM), inactives show top-dose activity change, negative = less growth, usual class: inhibitors; 0.21% of 360,000 active; AID 651644; active means well fitted falling curve with a large enough effect; inconclusive means small, poorly fitted or top-dose-only effect; inactive means no such curve, though single readings can be large or run the other way; further: potency means the concentration at half of the fitted maximal effect; on the % scale 0 is the no-effect control and ±100 the full control effect; nearly all actives have a fitted effect of over 50% in size
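Fission yeast RE007 carrying one integrated HIV-1 vpr copy, seeded at OD 0.01 in PMG+AL medium with 23 nL pinned compound. Grown 24 h at 30 degrees; viability read by BacTiter-Glo luminescence after 5 min.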
Giardia FBPA inh: blocks Giardia fructose-bisphosphate aldolase activity. purified Giardia FBPA. A8B2U2. 0.71% of 290,000 active. AID 2451. Potency, µM (doses to about 59.6 µM), for the others: at the top dose activity, negative = inhibition, most hits filed as inhibitors; further: potency means the concentration at half of the fitted maximal effect; on the % scale 0 is the no-effect control and ±100 the full control effect; nearly all actives have a fitted effect of over 55% in size
Target sequence (A8B2U2 whole entry, looked up): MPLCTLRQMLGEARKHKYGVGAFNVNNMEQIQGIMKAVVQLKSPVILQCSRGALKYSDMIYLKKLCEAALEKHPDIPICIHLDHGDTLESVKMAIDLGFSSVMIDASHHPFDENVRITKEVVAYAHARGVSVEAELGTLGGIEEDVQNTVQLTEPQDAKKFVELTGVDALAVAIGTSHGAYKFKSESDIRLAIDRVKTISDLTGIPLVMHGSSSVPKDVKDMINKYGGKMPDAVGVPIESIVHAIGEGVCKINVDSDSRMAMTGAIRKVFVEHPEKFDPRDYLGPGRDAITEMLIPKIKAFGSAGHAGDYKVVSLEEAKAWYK
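Giardia FBPA (40 nM reagent) was preincubated 10 min at RT with compound (up to 57.5 uM final), then substrate plus GAPDH/TPI/NAD/arsenate coupling system with diaphorase/resazurin was added; resorufin fluorescence (525/598 nm) was read after 20 min.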
Numbers without * were called inactive; i = inactive; ? = inconclusive; / = no result shown; + = active, no number; [ ] = remark or other dose. This excerpt belongs to a sample that is enriched for hits. Unless noted, the call rests on the fitted dose curve; in most records, active means well fitted curve in the direction sought with a large enough effect; inconclusive means small, poorly fitted or top-dose-only effect, or another doubt; inactive means no such curve, though single readings can be large; an effect the other way counts as inactive or inconclusive.

SMILES	CHX counter	Tb PYK inh	Shiga toxin inh	LmPK inhibitor	RE007 growth inh	Giardia FBPA inh
CCCC(=O)Nc1ccc(C)c(O)c1	-2	0%	-10	2%	28%	0%
Cc1ccc(NCC(=O)N/N=C/c2ccc(-c3cccc(C(F)(F)F)c3)o2)cc1	-2	0%	-7	-1%	-20%	-5%
Cc1cc(C(=O)CN2C(=O)NC3(CCCCC3)C2=O)c(C)n1Cc1ccco1	41*	-4%	89*	3%	-6%	0%
C(=N\N1CCN(Cc2ccccc2)CC1)/c1cccs1	41*	-3%	45*	-1%	-6%	-2%
CCCn1nnnc1SCC(=O)N1CCCc2ccccc21	48*	2%	108*	-2%	16%	-4%
COc1ccc(/C=C2\SC(=O)N(CCNC(=O)C3CC4C=CC3C4)C2=O)cc1 (stereo unspecified)	58*	3%	101*	4%	-2%	1%
CC(=O)Nc1ccc(NC(=O)CSc2ccc(-c3ccc(-n4ccnc4)cc3)nn2)cc1	/	-14%	/	/	-11%	/
Cc1ccc(-c2noc(C3CCCCC3)n2)cc1	27	-5%	50*	-8%	3%	0%
Fc1ccccc1NC(=S)N1CCOCC1	10	-1%	-6	-6%	1%	-9%
CC(C)c1cc(C(=O)Nc2cccc(Cl)c2)no1	30*	-1%	82*	?	?	-9%
CCC(=O)/C=C1/Sc2ccccc2N1CC	29*	?	121*	2%	-24%	-12%
COc1cccc(C(O)c2nc(-c3cncnc3)cs2)c1 (stereo unspecified)	/	-1%	/	/	5%	/
CC(=O)c1ccc(N2CCN(c3ncccn3)CC2)cc1	29*	-2%	48	0%	-8%	10%
CCC(C)c1ccc(OCC(=O)Nc2ccc3c(c2)C(=O)NC3=O)cc1 (stereo unspecified)	-3	-12%	-3	-2%	43%	/
Cc1ccc(C)c(OCC(=O)N/N=C/c2c(C)nn(-c3ccccc3)c2Cl)c1C	-3	3%	-2	-2%	2%	11%
CC(C)(C)n1ncc2c(=O)n(Cc3cccc(Cn4cnc5c(cnn5C(C)(C)C)c4=O)c3F)cnc21	/	0%	/	/	/	/
c1ccc2nc3c(nc2c1)c1ccccc1n3CCN1CCOCC1	14	0%	42*	2%	-3%	-26%
O=C1CCC(=O)N1c1cccc(-c2nc3ccccc3o2)c1	7	6%	43	4%	1%	0%
Cc1ccsc1C(=O)NNC(=O)c1ccncc1	/	0%	/	/	1%	/
C/C(=N\NC(=O)CSc1nc2ccccc2o1)c1ccc(O)cc1	45*	-12%	114*	3%	27%	-4%
O=C(NCCC1=CCCCC1)c1cnccn1	20*	-6%	42	2%	7%	0%
N#Cc1cnc(Nc2ccc(F)cc2)nc1N	24*	-4%	33	-4%	5%	0%
COc1ccc(C2=Cc3ccccc3C(CC(=O)C3CC3)N2c2ccc(-c3cc(OC)c(OC)c(OC)c3)cc2)cc1 (stereo unspecified)	/	8%	/	/	-2%	/
O=C(Nc1nnc(S(=O)(=O)N2CCCCC2)s1)c1ccc(F)cc1	/	1%	/	/	/	/
COCCNC(=O)c1ccc(-c2nc(CS(=O)(=O)c3ccccc3)c(C)o2)cc1	/	0%	/	/	/	/
SMILES	CHX counter	Tb PYK inh	Shiga toxin inh	LmPK inhibitor	RE007 growth inh	Giardia FBPA inh
O=C(NC1(Cc2ccccc2)CCN(CCCc2ccccc2)C1=O)c1ccccc1 (stereo unspecified)	/	1%	/	/	-5%	/
CCN(CC)c1ccc(S(=O)(=O)N2CCOCC2)cc1NC(=O)COC(=O)C1=COCCO1	/	-9%	/	/	2%	/
CN(C)c1ccc(CNC(=O)c2ccccc2NC(=O)c2nsc3ccccc23)cc1	/	-13%	/	/	/	/
C=C1C(=O)O[C@@H]2[C@H]1[C@@H](OC(=O)/C(C)=C/C)C/C(C)=C\C(=O)/C=C(\C)[C@@H]2O	29*	-11%	51*	10%	-1%	-4%
CCOc1ccc(C2/C(=C(\O)c3cccc(OC)c3)C(=O)C(=O)N2c2ccccn2)cc1OC (stereo unspecified)	-3	4%	-12	3%	-12%	5%
CCC(=O)N(C)/C=C1\Sc2ccccc2C1=O	30*	6%	148*	-6%	-5%	/
CCC(=O)N1CCc2cc(S(=O)(=O)CCC(=O)Nc3ccc(OC(F)(F)F)cc3)ccc21	/	-8%	/	/	/	/
Cn1c(-c2ccccc2)cc2c3no[n+]([O-])c3ccc21	27*	-1%	68*	5%	-11%	1%
O=C(Nc1ccc2ccccc2c1)c1ccc(Cl)cc1	41*	-2%	68*	-7%	0%	9%
C/C(N)=C(/C#N)C(=O)COC(=O)c1cccc(O)c1	17	-7%	97*	-2%	-1%	-1%
C=CCSc1nc(N)c2c(C)c(C)sc2n1	11*	4%	29	8%	-11%	-4%
Cc1ccc(CNc2ccc3c(c2)OCO3)c(C)c1	44*	/	91*	-6%	/	?
CNC(=O)c1c(NC(=O)c2cccc(C)c2)sc2c1CCC2	32*	0%	71*	-5%	-12%	-9%
CCCOc1ccc(/C(O)=C2/C(=O)C(=O)N(CCCn3ccnc3)C2c2ccc(C)o2)cc1 (stereo unspecified)	-2	-3%	11	10%	-9%	-1%
Cc1ccsc1/C=N/NC(=O)C(O)c1ccccc1 (stereo unspecified)	9.6*	-1%	12	-10%	2%	3%
COc1ccc(-c2cc(C(=O)Nc3cc(C)ccc3O)no2)cc1	14*	2%	22	0%	8%	19%
Cc1ccc(C(=O)NC(=S)NCC(=O)c2ccccc2)cc1	17*	2%	35	0%	0%	3%
Cc1ccccc1CN(C)Cc1cc(=O)oc2c(C)c(C)ccc12	23*	3%	49	-2%	8%	5%
CC(C)NC(=O)CCCc1ccccc1	27*	1%	58*	5%	11%	7%
O=C(NCc1ccc2c(c1)OCO2)C1CCCCC1	13*	3%	42*	-8%	1%	5%
Cc1ccc(NC(=S)NNC(=S)Nc2ccc(C)cc2)cc1	/	-3%	/	/	-16%	/
CC1=CCC2C(=O)N(CCc3c[nH]c4ccccc34)C(=O)C2C1 (stereo unspecified)	23*	1%	+	2%	4%	-8%
Cc1cc2oc(=O)cc(-c3ccccc3)c2c(C)c1-c1ccc(C#N)cc1	11	-3%	i	/	-13%	5%[89.2 µM]
Cn1c(SCC(=O)Nc2ccc3c(c2)OCCO3)nnc1C(F)(F)F	/	-5%	/	/	10%	/
